Screening data from PubChem BioAssay.
This is a sample that favours compounds with a hit; in the whole collection about 19% have one here.
HT1080-NT tox = qHTS for induction of synthetic lethality in tumor cells producing 2HG: qHTS for the HT-1080-NT fibrosarcoma cell line | HT-1080-NT fibrosarcoma viability, CellTiter-Glo ATP luminescence, 48 h | Potency, µM (highest dose often 46.1 µM), without a hit: top-dose activity, negative = less viability, actives largely listed as cytotoxic | 1.6% of 360,000 active;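 also: NT is the 2HG producing partner of a matched IDH1 knockdown line; potency is read from the fitted curve at half-maximal effect; 0% = DMSO-treated cells and -100% = media-only wells without cells; nearly all actives have a fitted effect of over 55% in size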
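Compounds were tested in concentration-response format on HT-1080-NT cells for 48 hours at 37 degrees C. Cell viability came from CellTiter-Glo luminescence; curves were classified by r2, response magnitude and activity.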
TDP1 cell noCPT = qHTS for Inhibitors of human tyrosyl-DNA phosphodiesterase 1 (TDP1): qHTS in cells in absence of CPT; DT40 Tdp1-/- hTDP1 cells, no CPT, ATP luminescence, 48 h; Potency, µM (titrated, usually from 46.2 µM), without a hit: top-dose activity change, negative = growth inhibition, hits mostly inhibitors; 15% of 420,000 active; AID 686978, 2013; also: potency is read from the fitted curve at half-maximal effect; nearly all actives have a fitted effect of over 55% in size
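DT40 Tdp1-/-;hTDP1 cells, no CPT (DMSO vehicle only), 400 cells/well; compounds pin-transferred; ≥48 hr, 37 °C; CellTiter-Glo 30 min RT dark, luminescence read.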
IL1B secr inh = qHTS for Inhibitors of Inflammasome Signaling: IL-1-beta AlphaLISA Primary Screen; THP-1 LPS/ATP IL-1B secretion, AlphaLISA, 16 h; hits give low values; activity change, % at 57.5 µM; 4.7% of 360,000 active; in the data active = activity change below about -50%; inconclusive = mostly about -30% to -49%
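Secreted IL-1B measured by AlphaLISA bead assay after 16 h compound exposure of THP-1 cells; compounds (final up to 57.5 uM) added 1 h before LPS (250 ng/mL) and ATP (1.25 mM) stimulation; lower signal means less secretion.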
HT1080 IDH1KD tx = qHTS for induction of synthetic lethality in tumor cells producing 2HG: qHTS for the HT-1080-IDH1KD cell line. Potency, µM (series often up to 46.1 µM), inactives show at the highest dose activity, negative = toxicity, hits mostly cytotoxic. 2% of 360,000 active. HT-1080 IDH1 knockdown viability, ATP luminescence, 48 h;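 also: potency is read from the fitted curve at half-maximal effect; 0% = DMSO wells and -100% = cell-free medium wells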
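IDH1KD HT-1080 cells, 750/well, RPMI + 5% FBS; compound pinned after 2 h settling; 48 h, 37 °C; CellTiter-Glo luminescence; % activity normalised to DMSO and no-cell wells; curves fitted, classed by r2 and efficacy.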
TDP1 cell CPT = qHTS for Inhibitors of human tyrosyl-DNA phosphodiesterase 1 (TDP1): qHTS in cells in presence of CPT | chicken DT40 Tdp1-/-;hTDP1 cells + 20 nM CPT, ATP luminescence, 48 h | Potency, µM (doses to about 46.2 µM), inactives show top-dose activity change, negative = growth inhibition, usual class: inhibitors | 12% of 420,000 active | AID 686979, 2013; also: potency is read from the fitted curve at half-maximal effect; nearly all actives have a fitted effect of over 55% in size
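Chicken DT40 Tdp1-/- cells complemented with human TDP1, 400 cells/well, exposed to compounds plus 20 nM camptothecin for at least 48 h at 37 C; viability read as ATP content by CellTiter-Glo luminescence.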
Starred values were filed as active, the others as inactive; ? = inconclusive; . = no result shown; [ ] = dose if it differs, or a comment. Unless noted, calls follow the shape of the dose curve; as a rule, active = well fitted curve in the direction sought with a large enough effect; inconclusive = small, poorly fitted or top-dose-only effect, or another doubt; inactive = no such curve, though single readings can be large; an effect the other way counts as inactive or inconclusive. Unless noted, % is scaled to controls: 0 for no effect and ±100 for the full control effect.

SMILES | HT1080-NT tox | TDP1 cell noCPT | IL1B secr inh | HT1080 IDH1KD tx | TDP1 cell CPT
O=C1NC(Cc2ccc(O)cc2)c2nc3cc(F)ccc3c(=O)n2-c2cc3ccccc3cc21 (configuration not stated) | 15µM* | 7.3µM* | ? | 18µM* | ?
COc1ccc(CNC2CCCc3ccccc32)cc1OC (configuration not stated) | -22% | 18µM* | -8 | 0% | ?
O=C(NCc1ccccc1)C(c1cccc2ccccc12)n1c(=O)c(-c2cc3ccccc3[nH]2)nc2ccccc21 (configuration not stated) | -2% | ? | 55 | -12% | 15µM*
COc1ccc(C2C3(C#N)C(N)=NC(OC)(OC)C23C#N)cc1 (configuration not stated) | -1% | ? | -92* | -11% | -14%
COc1cc(-c2nc(-c3ccc4c(c3)-c3ccccc3S4(=O)=O)c(-c3ccccc3)[nH]2)cc(OC)c1OC | -9% | 7.3µM* | -5 | 0% | 18µM*
COc1cc(NC(=O)C2CCCN(S(=O)(=O)c3ccc4c(c3)oc(=O)n4C)C2)c(C(=O)O)cc1OC (configuration not stated) | . | -3% | . | . | 1%
O=C(c1noc2c1CCCC2)N1CCOc2ccc(CN3CCN(c4ccccn4)CC3)cc2C1 | . | -17% | . | . | 10%[9.04 µM]
Cc1ncc2c(c1CNC(=O)c1cncs1)CCN(C(=O)c1ccc(C(C)(C)C)cc1)C2 | . | ? | . | . | 13%[9.04 µM]
O=C(CSc1nnc2sc3ccccc3n12)c1ccco1 | 1% | -12% | 9 | 0% | -2%
COCCN1C(=O)/C(=C/c2ccc(N3CCCC3)cc2C)SC1=S | -2% | ? | 0 | -1% | ?
COc1cc2c(cc1NC(=O)CN(C)Cc1ccc(OC)c(OC)c1)oc1ccccc12 | ? | 16µM* | -25 | ? | 16µM*
CCN(CC)CCCn1c2c(c(SCC(=O)Nc3cc(OC)cc(OC)c3)nc1=O)CCC2 | -17% | 18µM* | ? | -16% | ?
CCOC(=O)CN(C(=O)CSc1nnc(COc2ccc(OC)cc2)n1CC)c1ccccc1 | -7% | ? | -5 | 0% | -9%
O=C(NCc1cccc(Br)c1)c1ccc(NC(=O)N2CCCCc3ccccc32)cc1 | . | ? | . | . | -25%
Cc1cc(C(=O)N(C)Cc2c(F)cccc2Cl)c2ccccc2n1 | -15% | ? | -12 | -16% | ?
COc1ccc(OCCn2c(NC(=O)c3ccco3)nc3ccccc32)cc1 | ? | 23µM* | -20 | ? | 18µM*
COc1cccc(CNC(=O)N2CCc3c(sc4c3CCCC4)C2c2ccc(F)cc2)c1 (configuration not stated) | . | 15µM* | . | . | ?
O=C(Cn1nc2ccccc2n1)N/N=C/c1cc([N+](=O)[O-])ccc1O | -10% | ? | 208 | ? | ?
CCCCOc1ccc(CN=C(N)N)cc1Cl | ? | 1.5µM* | -74* | ? | 2.3µM*
C/C(Cn1cnc([N+](=O)[O-])n1)=N\NC(=O)c1ccc(Br)cc1 | 5% | -1% | -1 | 1% | -8%
Cc1ccc(C)[n+](CC(=O)N2CCCCC2)c1 | -2% | -3% | -4 | 11% | 3%
Clc1ccccc1-c1nccc(-n2ccnc2)n1 | . | -1% | . | . | 4%
OCC[C@@H]1C[C@@H](O)[C@H](O)[C@]2(Cc3ccccc3CO2)O1 | 0% | -4% | 2 | 14% | 7%
O=c1c2ccccc2sn1-c1ccc(S(=O)(=O)N2CCCCC2)cc1 | 2% | 16µM* | -91* | 0% | 2.1µM*
COc1ccccc1NC(=S)NNC(=O)c1ccccc1Br | 1% | 13µM* | 77 | 5% | 16µM*
SMILES | HT1080-NT tox | TDP1 cell noCPT | IL1B secr inh | HT1080 IDH1KD tx | TDP1 cell CPT
COc1ccc2cc(C=O)n(C)c2c1 | 0% | 3% | 21 | 13% | -4%
O=C(/C=C/c1ccc(OCc2ccccc2)c(OCc2ccccc2)c1)c1cccnc1 | ? | 12µM* | -95* | ? | ?
CCCCC(=O)NNC(=S)NC(=O)CCC | -10% | ? | -95* | -13% | ?
COc1ccc(CC(=O)Nc2ccc(OC)nc2)cc1 | 17% | 21% | -1 | 16% | 4%
COc1ccc(CN2CCC3CC2c2cc(-c4cccc(C)c4)ccc23)cc1 (configuration not stated) | -18% | 15µM* | -18 | -22% | 21µM*
COc1ccc(NC(=O)C2CC(=O)N(c3ccccc3C)C2)c(OC)c1 (configuration not stated) | 16% | 1% | -3 | 8% | 5%
COc1ccc(NC(=O)CC2C(=O)N(c3cccc(OC)c3)C(=O)N2CCc2cccs2)cc1 (configuration not stated) | . | 21µM* | . | . | ?
CCn1cc(C(=O)OCC(=O)Nc2ccccc2OC(F)F)c(=O)c2ccc(C)nc21 | 0% | ? | 21 | -13% | -29%
COc1ccc(CNC(=O)c2cc(-c3ccc(OC)c(OC)c3)nc3n[nH]c(-c4ccc(C)cc4)c23)cc1 | . | 5.2µM* | . | . | 5.8µM*
CC(C)CCN(C(=O)Nc1ccc(Cl)c(Cl)c1)C1CCN(C(C)C)CC1 | . | 15µM* | . | . | 15µM*
O=C(Nc1ccc(Cl)cc1)C1CCN(S(=O)(=O)c2ccc(Br)s2)CC1 | . | 23µM* | . | . | ?
Cc1nn(C)cc1CN(C)Cc1ccc(OCC(O)CN2CCCCC2)cc1 (configuration not stated) | -16% | 13% | -14 | 1% | -20%
O=C(COC(=O)Cc1ccsc1)NCC1CCCCC1 | 11% | 3% | 0 | 7% | 3%
CCNC(=O)/C(C#N)=C/c1c(N2CCOCC2)nc2ccccn2c1=O | -8% | -23% | -19 | 1% | -13%
O=c1cc(CN2CCN(c3ccccc3F)CC2)c2ccccc2o1 | -1% | ? | 0 | 5% | ?
COc1ccc(C2CC(c3ccccc3Cl)Nc3ncnn32)cc1OC (configuration not stated) | -1% | ? | -3 | 9% | -28%
Cc1cc(NS(=O)(=O)c2ccc(NC(=O)CCSc3ccc(F)cc3)cc2)nc(C)n1 | ? | -22% | 62 | 11% | -21%
Cc1oc2ncnc(N3CCCCC3)c2c1C(=O)NCC1CCN(Cc2ccc(F)cc2)CC1 | . | -23% | . | . | -26%
